ETS1 binding intensity and RUNX1 binding intensity data for 38 sequences are collected here from the supplement of paper PMC10681739.

Assay [1] addresses T1, ETS1 (UniProt P14921).
T1 sequence: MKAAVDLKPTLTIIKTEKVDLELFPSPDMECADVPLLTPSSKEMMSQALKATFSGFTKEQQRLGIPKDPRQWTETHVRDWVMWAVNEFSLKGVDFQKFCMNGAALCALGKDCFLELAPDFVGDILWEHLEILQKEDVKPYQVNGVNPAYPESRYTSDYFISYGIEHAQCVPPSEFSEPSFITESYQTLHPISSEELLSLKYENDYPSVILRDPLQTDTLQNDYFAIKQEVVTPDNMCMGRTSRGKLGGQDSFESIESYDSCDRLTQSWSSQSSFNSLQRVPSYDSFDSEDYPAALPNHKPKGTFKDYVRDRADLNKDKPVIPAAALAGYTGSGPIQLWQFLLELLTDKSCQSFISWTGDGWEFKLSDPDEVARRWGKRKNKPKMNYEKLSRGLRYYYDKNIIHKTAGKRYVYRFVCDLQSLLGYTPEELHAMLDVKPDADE
Nature of the assay: ETS1 binding intensity (PBM fluorescence), ETS1 alone (arbitrary fluorescence units); higher = stronger binding. As to conditions: ETS1 concentration 1 nM; RUNX1 concentration 0 nM.

Assay [2] has as its target RUNX1 (UniProt Q01196). The experiment in a line: RUNX1 binding intensity (PBM fluorescence), RUNX1 alone (arbitrary fluorescence units); higher = stronger binding. As to conditions: RUNX1 concentration 2 nM; ETS1 concentration 0 nM. As to the method:
(§1)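 Cooperative gcPBM on 36-bp genomic probes with neighbouring ETS1 and RUNX1 sites. Recombinant human RUNX1 (2 nM) was incubated alone or with ETS1 (25 nM) and detected with anti-RUNX1 antibody plus Alexa488 secondary. Values are medians over 4 replicate spots; the RUNX1+ETS1 data were normalised to the RUNX1-only data. The probes sit in constant array flanks that are not printed.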

In assay [3] the target is T1, ETS1. The experiment in a line: ETS1 binding intensity (PBM fluorescence) in presence of RUNX1, normalised to ETS1-only experiment (arbitrary fluorescence units); higher = stronger binding. As to conditions: ETS1 concentration 1 nM; RUNX1 concentration 25 nM.
The target of assay [4] is RUNX1 (UniProt Q01196). The experiment in a line: RUNX1 binding intensity (PBM fluorescence) in presence of ETS1, normalised to RUNX1-only experiment (arbitrary fluorescence units); higher = stronger binding. As to conditions: RUNX1 concentration 2 nM; ETS1 concentration 25 nM. How it is done: as §1
Chain of RUNX1 (Q01196 whole entry): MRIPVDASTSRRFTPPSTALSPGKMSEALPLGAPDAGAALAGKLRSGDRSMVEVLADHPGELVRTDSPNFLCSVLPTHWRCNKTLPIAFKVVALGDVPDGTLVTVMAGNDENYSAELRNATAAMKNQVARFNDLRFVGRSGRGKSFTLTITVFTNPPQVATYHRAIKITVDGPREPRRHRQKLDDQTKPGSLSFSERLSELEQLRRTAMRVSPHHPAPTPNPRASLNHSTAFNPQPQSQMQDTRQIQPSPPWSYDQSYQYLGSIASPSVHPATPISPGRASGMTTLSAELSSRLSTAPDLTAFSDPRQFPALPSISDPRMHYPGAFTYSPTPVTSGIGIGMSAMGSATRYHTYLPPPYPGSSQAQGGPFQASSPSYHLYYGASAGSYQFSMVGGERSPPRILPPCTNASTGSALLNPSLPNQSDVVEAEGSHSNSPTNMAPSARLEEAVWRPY
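Wherever RUNX1 binding intensity (PBM fluorescence) in presence of ETS1, normalised to RUNX1-only experiment is given: Full-length recombinant human ETS1 or RUNX1 bound to double-stranded 36-bp genomic probes on microarrays, detected by protein-specific primary antibody and Alexa488 secondary, spot fluorescence as median of four replicate spots.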
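Wherever RUNX1 binding intensity (PBM fluorescence), RUNX1 alone is given: Full-length recombinant human RUNX1 bound to double-stranded 36-bp genomic probes on a high-density microarray, scored as Alexa488 fluorescence per spot via anti-RUNX1 antibody, median of four replicate spots.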

Turning to GCACTCGGATGTTGGCCGTAGTTGTGGTTATAGTTG, the results for the ETS1 binding intensity in assay [1] and in assay [3] were 464 and 1090, respectively. The results for the RUNX1 binding intensity in assay [2] and in assay [4] were 1010 and 1110, respectively.
On the same counts, the results for GCCGCTGGGTAGGCGGAAGTAGCCGCAGGCATGGCA are 5590, 7400, 760 and 1000.
In the case of GCACTTCCGGAGCCGGGCGTCTACAGACCGCGGCCA, the ETS1 binding intensity came to 868 in assay [1] and 1050 in assay [3]. The RUNX1 binding intensity was 804 in assay [2] and 2190 in assay [4].
As to GTGGTCGGGAGGGGAAGTGAGGCGGTTACCTCGGCG, the ETS1 binding intensity in assay [1] is 684; in assay [3], 689. In addition, the RUNX1 binding intensity in assay [2] came to 790; in assay [4], 925.
GGCACCGGAAGTAGAGCTGCCCCTAGTTGCGGCAGT: the ETS1 binding intensity is 9240 in assay [1] and 12800 in assay [3]. For the same sequence, the RUNX1 binding intensity in assay [2] worked out at 767; in assay [4] it was 1380.
As for CAGTGAACAGTTTCCTGTTCCTGTGGTTTTGACTTT, the ETS1 binding intensity in assay [1] stood at 1230. Besides, the RUNX1 binding intensity in assay [2] stood at 1420; in assay [4], 3980.
As for TCCGGAAGTCGGAGGAACACCCCAGCCGCCGCAGCC, the ETS1 binding intensity turned out to be 1840 in assay [1] and 2010 in assay [3]. Also, the RUNX1 binding intensity in assay [2] stood at 751; in assay [4] it was 988.
Consider GTTAGAGGAAGAGGAAGCGGTCAAGAGATCGTCACA, for which the ETS1 binding intensity amounted to 956 in assay [1] and 1280 in assay [3]. The RUNX1 binding intensity in assay [2] stood at 766; in assay [4], 1810.
Consider AGACAGGAGTTCAGGAAGCTGCGGTCTAGATTATGT, for which the results for the ETS1 binding intensity in assay [1] and in assay [3] were 754 and 6250, respectively. Moreover, the RUNX1 binding intensity in assay [2] stood at 1210; in assay [4] it was 1710.
In assay [1], CCATCCAGGAAGCTTATGGTGCAACCGCAGTGTGCC showed an ETS1 binding intensity of 483. The RUNX1 binding intensity in assay [2] came to 943; in assay [4] it was 1620.
With GTGTGGAAGGAGGAAGCGAGAATGTGGTTACTTAGG, the ETS1 binding intensity in assay [1] is 718; in assay [3], 1890. The RUNX1 binding intensity stood at 868 in assay [2] and 1190 in assay [4].
On the same counts, the results for GCAGAACCAGAAACAGGATGTGGGTTCCCCTTTAAG are 7390, 18900, 826 and 4550.
TGTCGTACATTTCCGCCTTGTGGGCACAATCTGATT: the ETS1 binding intensity in assay [1] was found to be 965; in assay [3], 1280. The RUNX1 binding intensity turned out to be 971 in assay [2] and 1950 in assay [4].
For AATCCCGGAAACGCGGATTCAGCGGAGCGCGGTGAC, the ETS1 binding intensity in assay [1] came to 1280; in assay [3], 1500. Besides, the figures for the RUNX1 binding intensity in assay [2] and in assay [4] were 735 and 1260, respectively.
In assay [1], CCAGTACCCCACTTCCTGACCAAACCACAAAGGTCA gave an ETS1 binding intensity of 635. In addition, the RUNX1 binding intensity in assay [2] was 2980; in assay [4], 8080.
With ACCCACTTCCTGTTAGAGCATCTTTGCAACCACAGG, the ETS1 binding intensity in assay [1] is 2010; in assay [3] it was 3230. In addition, the RUNX1 binding intensity in assay [2] turned out to be 933; in assay [4], 3000.
As to CCCGCTGTCACTTCCTGCTTCCCTCCCGCACACGTG, the ETS1 binding intensity is 2700 in assay [1] and 2310 in assay [3]. The RUNX1 binding intensity in assay [2] is 1920; in assay [4], 3690.
As to CGGGTGGTGGCAGGATGTGGGTAGGGGGCCAGGCGA, the ETS1 binding intensity in assay [1] worked out at 2930; in assay [3], 6860. For the same sequence, the RUNX1 binding intensity in assay [2] stood at 895; in assay [4], 2560.
Take CAGAGAGCGGACTTCCGCGACGCGGGTAAGCCGGGC: the ETS1 binding intensity in assay [1] came to 498; in assay [3], 368. The RUNX1 binding intensity came out at 670 in assay [2] and 894 in assay [4].
Turning to TATCAATAAGGAAGTACAATCACCAAACCACAAGCC, the ETS1 binding intensity in assay [1] is 619; in assay [3], 2700. Further, the RUNX1 binding intensity came to 1170 in assay [2] and 1140 in assay [4].
On the same counts, the results for CCAATGGGCAGGCGGAAACCGCGGGCTCGTGCTCCC are 1580, 2900, 956 and 1350.
In the case of CACCGGAAAAGGCAAGCGCGGCCGCGCGGTTGGCGC, the figures for the ETS1 binding intensity in assay [1] and in assay [3] were 675 and 1090, respectively. In addition, the RUNX1 binding intensity in assay [2] stood at 745; in assay [4] it was 1160.
On the same counts, the results for AGGCTTCCTGTTTTATCTCGTGTGTGTGGTGCACCA are 547, 565, 970 and 2120.
As to CCAGAATGCAGGAAGTGCTGTGGTTTGACTTTGTTT, the results for the ETS1 binding intensity in assay [1] and in assay [3] were 3550 and 9350, respectively. Moreover, the RUNX1 binding intensity in assay [2] stood at 831; in assay [4], 1970.
For the sequence AGGTGTACTTTCCGGGTGCAGACCGCGAATGGATCG, the ETS1 binding intensity came to 383 in assay [1] and 534 in assay [3]. Also, the RUNX1 binding intensity in assay [2] is 743; in assay [4] it was 1120.
Regarding ACAGATCCAAGGAAGCATATCCCGCAAGCAACTGTT, the ETS1 binding intensity in assay [1] came out at 460; in assay [3], 589. For the same sequence, the RUNX1 binding intensity in assay [2] came to 797; in assay [4] it was 875.
Take TTCAACAAGGTTTTCCTGTGGTTACCCCATGCTTTG: the ETS1 binding intensity in assay [1] stood at 364; in assay [3], 451. Further, the RUNX1 binding intensity was found to be 1040 in assay [2] and 1680 in assay [4].
GGGCAGCAGCAGACCGGAAACCACAGCCGACTAAGA: the ETS1 binding intensity in assay [1] was determined as 10700; in assay [3] it was 29500. The RUNX1 binding intensity was found to be 1160 in assay [2] and 3330 in assay [4].
In the case of GGAGCGCGCCGGAAACGCGCGGCTGCGGCCCGGGAG, the values for the ETS1 binding intensity in assay [1] and in assay [3] were 4280 and 4330, respectively. For the same sequence, the RUNX1 binding intensity is 722 in assay [2] and 1320 in assay [4].
With AGGCCCGGATACCCGCCCCCAAAACCGCGTCCACAA, the results for the ETS1 binding intensity in assay [1] and in assay [3] were 523 and 1050, respectively. Besides, the RUNX1 binding intensity stood at 1040 in assay [2] and 1090 in assay [4].
Regarding TTGTCACGTCCGGCACGCCGCGAACCGCAAGGAACC, the ETS1 binding intensity was found to be 571 in assay [1] and 1800 in assay [3]. Besides, the RUNX1 binding intensity was determined as 1270 in assay [2] and 2720 in assay [4].
Turning to TCTGATGTGCCTTCTTCCTGACCACAGCAACTACTA, the ETS1 binding intensity amounted to 392 in assay [1] and 511 in assay [3]. The figures for the RUNX1 binding intensity in assay [2] and in assay [4] were 1250 and 1270, respectively.
Turning to AGCTAAACCCAGTTCCGGTGCTGTGGGGAGCTCAGA, the ETS1 binding intensity in assay [1] is 858; in assay [3], 908. The RUNX1 binding intensity in assay [2] worked out at 741; in assay [4], 1990.
Turning to CAGTCAAGAGGAAATTATAAACCACTGCCTCTTTGA, the ETS1 binding intensity in assay [1] was 599; in assay [3], 744. In addition, the RUNX1 binding intensity in assay [2] was determined as 833; in assay [4] it was 909.
GGGCTCGGGGAGGAAGCGGTGGTTTCTCTTTGAAGC: the ETS1 binding intensity was determined as 696 in assay [1] and 907 in assay [3]. Further, the RUNX1 binding intensity was found to be 729 in assay [2] and 970 in assay [4].
For the sequence TGCCGCGGATACCCAGCCAGCGGCAGTGCGGTTAAC, the ETS1 binding intensity in assay [1] stood at 349; in assay [3], 955. Further, the values for the RUNX1 binding intensity in assay [2] and in assay [4] were 1140 and 1210, respectively.
On the same counts, the results for GTGCTCCTCGCTTCCTCCGCGGTCTTCCGAGCGGTC are 465, 365, 1150 and 1370.
On the same counts, the results for GTCGGAAGTGGCCGTGAGCCCAAGCCGCGGTCCCGG are 480, 486, 678 and 951.
